# Assay results published in PubChem BioAssay (NCATS).
# Records with an inconclusive call do not appear. Where a call stands in place of a potency, no number is given. Values without a mark were called inactive. Activity calls are given as the source filed them. Calls come from the whole dose curve; as a rule, active = well fitted inhibition curve with a large enough effect; inconclusive = small, poorly fitted or top-dose-only effect; inactive = flat fitted curve, though single readings scatter.
# What was measured:
# HEK293 = assay: Cytotoxic Profiling of Annotated Libraries Using Quantitative High-Throughput Screening (AID 1296008); details: Five cell lines viability, CellTiter-Glo ATP luminescence, 48-72 h; max response: hits give low values
# Procedure, shortened: (§1)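 Cells exposed to compounds for 48 or 72 hr at 37 degrees Celsius. Viability read as ATP-coupled luminescence with CellTiter-Glo after 10 min at room temperature.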
# HaCat [1] = assay: as above; details: Five cell lines viability, CellTiter-Glo ATP luminescence, 48-72 h; max response: hits give low values
# Procedure, shortened: as §1
# NIH3T3 = assay: as above; details: Five cell lines viability, CellTiter-Glo ATP luminescence, 48-72 h; max response: hits give low values
# Procedure, shortened: as §1
# HEK293T = assay: qHTS assay to identify novel small-molecules to repurpose for Merkel cell carcinoma treatment (AID 1296009); details: MCC and control cell lines, CellTiter-Glo viability, 72 h; at 44.8 µM (top of the series) unless noted
# Procedure, shortened: (§2)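 Cells were incubated with compound for 72 hr at 37 degree celsius before CellTiter-Glo addition. Luminescence was normalized with no-cell wells as full cytotoxicity and DMSO as baseline.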
# MCC-13 = assay: as above; details: MCC and control cell lines, CellTiter-Glo viability, 72 h; series mostly up to 46 µM
# Procedure, shortened: as §2
# MCC-26 = assay: as above; details: MCC and control cell lines, CellTiter-Glo viability, 72 h; series mostly up to 46 µM
# Procedure, shortened: as §2
# MKL-1 = assay: as above; details: MCC and control cell lines, CellTiter-Glo viability, 72 h; series mostly up to 46 µM
# Procedure, shortened: as §2
# MKL-2 = assay: as above; details: MCC and control cell lines, CellTiter-Glo viability, 72 h; series mostly up to 46 µM
# Procedure, shortened: as §2
# HACAT [2] = assay: as above; details: MCC and control cell lines, CellTiter-Glo viability, 72 h; at 44.8 µM (top of the series) unless noted
# Procedure, shortened: as §2
# KB-3-1 = assay: Cytotoxic Profiling of Annotated Libraries Using Quantitative High-Throughput Screening (AID 1296008); details: Five cell lines viability, CellTiter-Glo ATP luminescence, 48-72 h; max response: hits give low values
# Procedure, shortened: as §1
# Note: nearly all actives have a fitted effect of over 60% in size.
# Potency is the fitted concentration of half-maximal effect.
smiles,measurement,setting,value
NC(=O)NC1N=C([O][Al])NC1=O (stereo unspecified),outcome,HEK293,inactive
same,max response,HaCat [1],3.4%
same,max response,NIH3T3,1.11%
same,outcome,HEK293T,inactive
same,Potency,MCC-13,inactive
same,Potency,MCC-26,inactive
same,Potency,MKL-1,inactive
same,Potency,MKL-2,inactive
CC(=O)OCC[N+](C)(C)C,outcome,HEK293,inactive
same,max response,HaCat [1],-14.7%
same,max response,NIH3T3,3.81%
same,outcome,HEK293T,inactive
same,Potency,MCC-13,inactive
same,Potency,MCC-26,inactive
same,Potency,MKL-1,inactive
CCOc1ccc(NS(=O)(=O)c2ccc(N)cc2)nn1,outcome,HEK293,inactive
same,max response,HaCat [1],1.89%
same,max response,NIH3T3,3.16%
same,outcome,HEK293T,inactive
same,Potency,MCC-13,inactive
same,Potency,MKL-1,inactive
same,Potency,MKL-2,inactive
CCOc1ccccc1OCC1CNCCO1 (stereo unspecified),outcome,HEK293,inactive
same,max response,HaCat [1],0.667%
same,outcome,NIH3T3,inactive
same,outcome,HEK293T,inactive
same,Potency,MCC-13,inactive
same,Potency,MCC-26,inactive
same,Potency,MKL-1,inactive
same,Potency,MKL-2,inactive
CC(=O)/C=C/C=C1/C2CCC(C2)C1(C)C (stereo unspecified),max response,HEK293,-13.1%
same,max response,HaCat [1],-7.21%
same,max response,NIH3T3,-0.501%
same,Potency,MCC-13,inactive
same,Potency,MCC-26,inactive
same,Potency,MKL-1,inactive
O=c1[nH]c(=O)n([C@H]2O[C@H](CO)[C@@H](O)[C@@H]2O)cc1/C=C\Br,outcome,HEK293,inactive
same,max response,HaCat [1],4.03%
same,max response,NIH3T3,-0.191%
same,outcome,HEK293T,inactive
same,Potency,MCC-13,inactive
same,Potency,MCC-26,inactive
same,Potency,MKL-1,inactive
same,Potency,MKL-2,inactive
CCOC(=O)C(=O)CCc1ccccc1,max response,HEK293,4.19%
same,outcome,HaCat [1],inactive
same,max response,NIH3T3,-3.41%
same,outcome,HACAT [2],inactive
same,Potency,MCC-26,inactive
same,Potency,MKL-1,inactive
same,Potency,MKL-2,inactive
CC(=O)N1CCN(c2ccc(O)cc2)CC1,max response,HEK293,-2.95%
same,outcome,HaCat [1],inactive
same,outcome,NIH3T3,inactive
same,outcome,HACAT [2],inactive
same,Potency,MCC-13,inactive
same,Potency,MKL-1,8.41 µM (active)
same,Potency,MKL-2,7.5 µM (active)
O=C1CC2(CCCC2)CC(=O)N1CCNCC1COc2ccccc2O1 (stereo unspecified),outcome,HEK293,inactive
same,max response,HaCat [1],-0.105%
same,max response,NIH3T3,-7.46%
same,outcome,HEK293T,inactive
same,Potency,MCC-13,inactive
same,Potency,MCC-26,inactive
same,Potency,MKL-1,inactive
same,Potency,MKL-2,inactive
O=C(O)C(=O)Nc1cccc(-c2nn[nH]n2)c1,outcome,HEK293,inactive
same,max response,HaCat [1],-5.35%
same,outcome,NIH3T3,inactive
same,outcome,HEK293T,inactive
same,Potency,MCC-13,inactive
same,Potency,MCC-26,inactive
same,Potency,MKL-1,inactive
same,Potency,MKL-2,inactive
CN1CCN(N)CC1,outcome,HEK293,inactive
same,max response,HaCat [1],1.4%
same,outcome,NIH3T3,inactive
same,outcome,HEK293T,inactive
same,Potency,MCC-13,inactive
same,Potency,MCC-26,inactive
same,Potency,MKL-1,inactive
same,Potency,MKL-2,inactive
Cc1[nH]cnc1-c1ccc(Cl)cc1,outcome,HEK293,inactive
same,max response,HaCat [1],-6.75%
same,outcome,NIH3T3,inactive
same,outcome,HEK293T,inactive
same,Potency,MCC-13,inactive
same,Potency,MCC-26,inactive
same,Potency,MKL-1,inactive
same,Potency,MKL-2,inactive
COc1cc2c(cc1OC)CN(C(=O)[C@H](C)N[C@@H](CCc1ccccc1)C(=O)O)[C@H](C(=O)O)C2,outcome,HEK293,inactive
same,max response,HaCat [1],0.663%
same,max response,NIH3T3,-7.08%
same,outcome,HEK293T,inactive
same,Potency,MCC-13,inactive
same,Potency,MCC-26,inactive
same,Potency,MKL-1,inactive
same,Potency,MKL-2,inactive
CC(C)(Oc1ccc(Cl)cc1)C(=O)OCCCOC(=O)C(C)(C)Oc1ccc(Cl)cc1,max response,HEK293,-15.3%
same,max response,HaCat [1],-1.93%
same,max response,NIH3T3,1.4%
same,Potency,MCC-13,inactive
same,Potency,MCC-26,inactive
same,Potency,MKL-1,inactive
CCCCOCCOC(=O)c1cccnc1,outcome,HEK293,inactive
same,max response,HaCat [1],-21.3%
same,max response,NIH3T3,-2.28%
same,outcome,HEK293T,inactive
same,Potency,MCC-13,inactive
same,Potency,MCC-26,inactive
same,Potency,MKL-1,inactive
same,Potency,MKL-2,inactive
CC(C)C(=O)OCc1cccc(OC(=O)[C@@H]2N3C(=O)[C@@H](NC(=O)Cc4ccccc4)[C@H]3SC2(C)C)c1,outcome,HEK293,inactive
same,max response,HaCat [1],-11.1%
same,max response,NIH3T3,4.46%
same,outcome,HEK293T,inactive
same,Potency,MCC-13,inactive
same,Potency,MCC-26,inactive
same,Potency,MKL-1,inactive
same,Potency,MKL-2,inactive
CCCc1ncc(C(=O)O)s1,max response,HEK293,4.41%
same,outcome,HaCat [1],inactive
same,outcome,NIH3T3,inactive
same,outcome,HACAT [2],inactive
same,Potency,MCC-13,inactive
same,Potency,MKL-1,inactive
same,Potency,MKL-2,inactive
CCOC(=O)OCC/C(SC(=O)OCC)=C(\C)N(C=O)Cc1cnc(C)nc1N,max response,HEK293,-0.945%
same,max response,HaCat [1],-10.8%
same,outcome,NIH3T3,inactive
same,Potency,MCC-13,inactive
same,Potency,MCC-26,inactive
same,Potency,MKL-1,inactive
same,Potency,MKL-2,inactive
CCOC(=O)O[C@]1(C(=O)OCCl)CC[C@H]2[C@@H]3CCC4=CC(=O)C=C[C@]4(C)[C@H]3[C@@H](O)C[C@@]21C,outcome,HEK293,inactive
same,max response,HaCat [1],-4.73%
same,outcome,NIH3T3,inactive
same,outcome,HEK293T,inactive
same,Potency,MCC-13,inactive
same,Potency,MCC-26,inactive
same,Potency,MKL-1,inactive
same,Potency,MKL-2,inactive
C=CCNc1nc(NCC=C)nc(N2CCN(C(c3ccc(F)cc3)c3ccc(F)cc3)CC2)n1,Potency,HEK293,8.41 µM (active)
same,max response,HaCat [1],2.53%
same,max response,NIH3T3,-15.1%
same,Potency,MCC-13,inactive
same,Potency,MCC-26,inactive
same,Potency,MKL-1,inactive
Cc1nc2n(c(=O)c1CCN1CCC(C(=O)c3ccc(F)cc3)CC1)CCS2,Potency,HEK293,8.41 µM (active)
same,max response,HaCat [1],1.44%
same,max response,NIH3T3,-4.75%
same,Potency,MCC-13,inactive
same,Potency,MCC-26,inactive
same,Potency,MKL-1,inactive
CN(C)CCCOC1(Cc2ccccc2)CCCCCC1,outcome,HEK293,inactive
same,max response,HaCat [1],-13.3%
same,max response,NIH3T3,0.545%
same,outcome,HEK293T,inactive
same,Potency,MCC-13,inactive
same,Potency,MCC-26,inactive
same,Potency,MKL-1,inactive
same,Potency,MKL-2,inactive
CN(C)C(=O)CNC(=O)Cc1ccccc1,max response,HEK293,-9.26%
same,outcome,KB-3-1,inactive
same,max response,NIH3T3,-5.07%
same,Potency,MCC-13,inactive
same,Potency,MCC-26,inactive
same,Potency,MKL-1,inactive
same,Potency,MKL-2,inactive
Cc1onc(-c2c(Cl)cccc2Cl)c1C(=O)Cl,max response,HEK293,-4.58%
same,max response,HaCat [1],-4.26%
same,max response,NIH3T3,-2.46%
same,Potency,MCC-13,inactive
same,Potency,MCC-26,inactive
same,Potency,MKL-1,inactive
same,Potency,MKL-2,inactive
O=C(O)Cc1ccccc1Oc1ccc(Cl)cc1Cl,max response,HEK293,3.66%
same,outcome,KB-3-1,inactive
same,max response,NIH3T3,-11.6%
same,Potency,MCC-13,inactive
same,Potency,MCC-26,inactive
same,Potency,MKL-1,inactive
same,Potency,MKL-2,inactive
OC1(c2ccccc2)CCNCC1,max response,HEK293,1.58%
same,max response,HaCat [1],-1.01%
same,outcome,NIH3T3,inactive
same,Potency,MCC-13,inactive
same,Potency,MKL-1,inactive
same,Potency,MKL-2,inactive
CCOC(=O)N1CCC(Nc2ccc(Cl)cc2N)CC1,max response,HEK293,-13.9%
same,max response,HaCat [1],-14.7%
same,Potency,MCC-13,inactive
same,Potency,MCC-26,inactive
same,Potency,MKL-1,21.1 µM (active)
same,Potency,MKL-2,26.6 µM (active)
CO[C@@H]1[C@@H](OC)[C@H](C)[C@@](O)(CC(=O)O)O[C@H]1[C@H](C)[C@H]1O[C@@]2(CC[C@@](C)([C@H]3CC[C@@](C)([C@@H]4O[C@@H]([C@H]5O[C@](C)(O)[C@H](C)C[C@@H]5C)C[C@@H]4OC4C[C@H](OC)[C@@H](OC)[C@H](C)O4)O3)O2)C[C@H](O)[C@H]1C (stereo partly specified),Potency,HEK293,0.237 µM (active)
same,Potency,KB-3-1,16.4 µM (active)
same,Potency,NIH3T3,6.68 µM (active)
same,Potency,MCC-13,2.99 µM (active)
same,Potency,MKL-1,0.376 µM (active)
same,Potency,MKL-2,0.211 µM (active)
